# Source: PubChem BioAssay AID485360 (National Center for Advancing Translational Sciences (NCATS), 2010)
# Several values for one entry are separate records, joined by “and”; a condition that tells them apart may be missing. Equal entries are not always repeated. In all, about 230,000 compounds went through this assay and about 1,500 (0.65%) were called active. Roughly 3% stayed inconclusive and do not appear here. Calls come from the whole dose curve; as a rule, active = well fitted inhibition curve with a large enough effect; inconclusive = small, poorly fitted or top-dose-only effect; inactive = no such curve, though single readings can be large or run the other way. The entries come from a sample that favours actives as a whole. Entries that show only a call come without a potency. Some structures have more than one record in an assay (separate samples or runs), and their calls can disagree.
# Molecular target: Lethal(3)malignant brain tumor-like protein 1 (Homo sapiens) (UniProt Q9Y468)
# Assay: qHTS Assay for the Inhibitors of L3MBTL1; note: nearly all actives have a fitted effect of over 60% in size
# Settings: AlphaScreen L3MBTL1–H3K9me1 peptide binding; series mostly up to 57.1 µM
# Source text: The histone code is comprised of many post-translational modifications that occur mainly in histone tail peptides. The identity and location of these marks are read by a variety of histone binding proteins that are emerging as important regulators of cellular differentiation and development and are increasingly being implicated in numerous disease states. Small molecule probes that disrupt the interaction between histone binding proteins and chromatin would enable a systematic chemical biology study of proteins that read the histone code and could potentially reveal new targets for drug discovery. However, no such small molecules are known. This dearth of quality molecular probes can largely be attributed to the novelty of the target class and the lack of screening assays. This proposal details the development of the first high-throughput screening assay for the discovery of inhibitors of methyl-lysine binding proteins and how it can be be used to initiate a full-scale discovery effort for antagonists of histone binding proteins. Specifically, this work focuses on an AlphaScreen(tm)-based HTS assay for Malignant Brain Tumor (MBT) domain-containing proteins, which bind to the lower methylation states of lysine residues present in histone tail peptides.
# To each well, 2 uL of L3MBTL1 protein (final 50 nM) and 1 uL biotinylated histone peptide monomethylated at Lys9 [b-AHA-H3(1-15)K9me1] (final 75 nM) was added using a nanoliter dispenser. Formation of a protein-peptide complex proceeded at room temperature for 30 min. A Kalypsys pin-tool was employed to transfer 23 nL of library compound solution in DMSO to each well. Cefsulodin, found in a pilot screen of the LOPAC library to be a weak inhibitor of L3MBTL1 binding, was used as an intraplate control with a 16-point titration in duplicate. Following a 30 min incubation of the protein-peptide complex with compounds at room temperature, a mixture of 40 ug/mL each streptavidin-coated donor and nickel chelate acceptor AlphaScreen beads (final 10 ug/mL) was added in a 1 uL dispense for a final volume of 4 uL. Plates were incubated, protected from the light for 30 min at room temperature. Microplates were then be read on an EnVision multilabel plate reader using the 1,536 plate HTS AlphaScreen aperture (excitation time 80 ms, measurement time 240 ms).
# Potency is the fitted concentration of half-maximal effect.
# Lethal(3)malignant brain tumor-like protein 1 (Homo sapiens), sequence (Q9Y468 whole entry, looked up): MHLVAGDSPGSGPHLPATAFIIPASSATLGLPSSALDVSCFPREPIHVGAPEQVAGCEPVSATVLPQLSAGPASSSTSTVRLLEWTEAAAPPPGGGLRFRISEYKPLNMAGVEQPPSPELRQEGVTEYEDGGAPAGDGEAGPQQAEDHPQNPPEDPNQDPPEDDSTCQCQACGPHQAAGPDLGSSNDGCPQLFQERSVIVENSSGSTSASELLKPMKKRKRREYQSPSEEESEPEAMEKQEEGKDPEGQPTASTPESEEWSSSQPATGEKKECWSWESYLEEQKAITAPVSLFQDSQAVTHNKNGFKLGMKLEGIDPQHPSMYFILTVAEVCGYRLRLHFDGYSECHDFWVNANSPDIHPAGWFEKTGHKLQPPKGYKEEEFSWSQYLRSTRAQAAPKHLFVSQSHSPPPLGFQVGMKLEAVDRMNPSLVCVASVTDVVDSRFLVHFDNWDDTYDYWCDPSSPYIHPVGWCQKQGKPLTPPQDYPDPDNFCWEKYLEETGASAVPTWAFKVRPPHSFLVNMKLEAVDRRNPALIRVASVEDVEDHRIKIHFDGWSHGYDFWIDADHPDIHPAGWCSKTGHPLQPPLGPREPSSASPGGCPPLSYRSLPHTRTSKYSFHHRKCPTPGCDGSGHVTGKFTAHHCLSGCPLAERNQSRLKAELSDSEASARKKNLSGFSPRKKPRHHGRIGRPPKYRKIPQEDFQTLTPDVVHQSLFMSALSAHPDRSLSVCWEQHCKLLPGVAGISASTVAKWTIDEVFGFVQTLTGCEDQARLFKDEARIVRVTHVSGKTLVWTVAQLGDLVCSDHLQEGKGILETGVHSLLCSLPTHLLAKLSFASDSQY
SMILES,Potency,"activity, negative = inhibition"
C=C1c2c(Cl)ccc(O)c2C(O)=C2C(=O)[C@]3(O)C(O)=C(C(N)=O)C(=O)[C@@H](N(C)C)[C@@H]3[C@@H](O)C12 (stereo partly specified),0.447 µM (active),–
Cc1cc(C=O)c(C)n1-c1ccc(NC2CCCCC2)c([N+](=O)[O-])c1,15.8 µM (active),–
CC[C@]12c3[nH]c4ccc(Cl)cc4c3CCN1C(=O)[C@@H](CC(=O)NCCN1CCOCC1)C[C@@H]2C(=O)N1CCN(C(=O)C2CC2)CC1,inactive,–
Nc1ccc(Nc2cc(O)c3ncccc3c2)cc1,11.2 µM (active),–
CCOC(=O)C(Cc1ccc(N)cc1)N1C(=O)c2ccccc2C1=O (stereo unspecified),inactive,–
CC[C@@]1(C(=O)OC)N[C@H](CN(C)C(C)=O)[C@@H]2C(=O)N(C)C(=O)[C@@H]21,inactive,–
CC(C)(C)OC(=O)NCCCCCNC(=O)c1nc[nH]c1C(=O)NCc1ccccc1,inactive,–
Clc1cccc(CN2COc3c(cc(Cl)c4cccnc34)C2)c1,inactive,–
COc1ccc(CCNC(=O)COC(=O)c2cnc(Cl)c(Cl)c2)cc1,inactive,–
O=C(Nc1ncccc1O)c1ccc(C(=O)c2ccccc2)cc1,inactive,–
COc1ccccc1Nc1nc(N)nc(CSC(=S)N2CCOCC2)n1,inactive,–
Cc1ccnc(SCC(=O)Nc2cccc(S(=O)(=O)N3CCOCC3)c2)n1,inactive,–
O=C(N/N=C/c1ccco1)c1ccc(C(=O)N/N=C/c2ccco2)o1,inactive,–
COC(OC)c1ccnc(SCc2ccccc2Cl)n1,inactive,–
O=C(COC(=O)c1ccco1)Nc1ccc(Cl)cn1,inactive,–
CC(=O)Nc1ccc(C(=O)Nc2cccc(S(=O)(=O)NC3=NCCC3)c2)cc1,inactive,–
O=C1CCCC(O)=C1N=Nc1ccc(S(=O)(=O)N2CCOCC2)cc1,inactive,–
CC(C#N)(NC(=O)CN1CCN(S(=O)(=O)c2cc(C(F)(F)F)ccc2Cl)CC1)C1CC1 (stereo unspecified),inactive,–
Cc1cc([N+](=O)[O-])ccc1NC1CCCC1,inactive,–
CC(=O)C[C@H](O)CC(=O)[C@@H]1OC(=O)[C@@H](C)C/C=C\Cc2ccccc21,inactive,–
O=[N+]([O-])c1ccc2c(c1)Nc1nc3ccccc3nc1N2,inactive,–
CSC1=N/C(=C\c2ccc3c(c2)OCO3)C(=O)S1,inactive,–
COc1ccc(S(=O)(=O)N2CCOC23CCN(S(=O)(=O)c2ccc([N+](=O)[O-])cc2)CC3)cc1,inactive,–
O=C1N/C(=C/c2cccn2-c2ccccc2)C(=O)N1c1cccc(Cl)c1,inactive,–
Cc1cc(C)cc(NS(=O)(=O)Cc2ccccc2)c1,inactive,–
COc1ccccc1-c1sc2ccccc2c1C#CC1(O)CCCCC1,inactive,–

SMILES,Potency,"activity, negative = inhibition"
COc1ccc(-c2noc(CCC(=O)N3CCN(c4cccc(C)c4)CC3)n2)cc1,inactive,–
Cc1ccc2nc(-c3ccccc3)cc(C(=O)O)c2c1,inactive,–
CCOc1c(Br)cc(/C=C2\C(=O)N(CCC#N)N=C2C)cc1OC,14.1 µM (active),–
COc1ccc(NC(=O)Nc2ccc3nsnc3c2)cc1,inactive,–
Cc1ccc(N=C2NC(=O)/C(=C/C=C/c3ccco3)S2)cc1C,22.4 µM (active),–
COc1cccc2c(C)c(C(=O)O)[nH]c12,25.1 µM (active),–
CCOc1cc(N2CCOCC2)c(OCC)cc1NC(=O)COc1cccc2cccnc12,inactive,–
O=C1c2ccccc2C(=O)c2c1cccc2N1CCN(CCO)CC1,inactive,–
COc1ccc(NS(=O)(=O)c2ccc(C)c(C(=O)N(C)Cc3ccc(OC)cc3OC)c2)cc1,inactive,–
O=C1N/C(=C/c2cccs2)C(=O)N1Cc1ccc(F)cc1,inactive,–
O=[N+]([O-])c1ccc(C=Nc2ccc(Cl)cc2Cl)s1,25.1 µM (active),–
O=C(NCc1ccccn1)c1ccc2nc(-c3ccco3)c(-c3ccco3)nc2c1,3.55 µM (active),–
O=C(NNS(=O)(=O)c1ccc(F)cc1)c1ccc([N+](=O)[O-])cc1Cl,inactive,–
CC(OC(=O)c1ccc(S(=O)(=O)N2CCOCC2)cc1)c1ccccc1 (stereo unspecified),inactive,–
Cc1ccccc1Nc1nc(N)nc(CSc2ccccc2)n1,inactive,–
COc1ccc(N=C(C)c2sc3ccccc3c2O)cc1,inactive,–
CCC(C)N(C(=O)CSc1nnnn1-c1ccccc1OC)C1CCS(=O)(=O)C1 (stereo unspecified),inactive,–
CCN(C(=O)Cc1nc(N)n[nH]1)C1(C(=O)Nc2ccccc2)CCCCC1,11.2 µM (active),–
COC(=O)[C@]1(Cc2ccccc2)N[C@H](CN(C)S(=O)(=O)c2ccc(OC(F)(F)F)cc2)[C@@H]2C(=O)N(C)C(=O)[C@@H]21,inactive,–
O=C(NCC#CCSc1nnc(-c2cccc3ccccc23)o1)c1cccs1,inactive and 10 µM (active),–
CCOC(=O)c1sc2nc(C)[nH]c(=O)c2c1C,inactive,–
O=C(N/N=C/C=C/c1ccco1)c1cccs1,31.6 µM (active),–
CN(CC(=O)NC1CCN(Cc2ccccc2)CC1)S(=O)(=O)c1ccc(Cl)s1,inactive,–
Cc1ccc(NC(=O)C(c2ccccc2)N2CCN(C(=O)c3ccco3)CC2)cc1 (stereo unspecified),inactive,–
Oc1ccc2ccccc2c1N=Nc1nccs1,3.98 µM (active),–
COc1ccc2c(CC(=O)NNC(=O)c3ccccc3F)coc2c1,inactive,–

SMILES,Potency,"activity, negative = inhibition"
CN(CC(=O)O)C(=O)c1ccccc1,inactive,–
C=CCOc1cccc(C2NC(=O)c3ccccc3O2)c1 (stereo unspecified),inactive,–
COc1ccc(-c2nnc(SCC(=O)c3cccs3)o2)c(OC)c1,inactive,–
O=C(N/N=C/c1c(Cl)[nH]c2ccccc12)c1sc2ccccc2c1Cl,inactive,–
CCOc1ccccc1/C=c1\sc2nc(-c3ccco3)nn2c1=O,15.8 µM (active),–
Cn1nnnc1SCC(=O)Nc1cccc(S(=O)(=O)N2CCCCC2)c1,inactive,–
CCCCCC(=O)N1CCN(S(=O)(=O)c2ccc3c(c2)OCCCO3)CC1,inactive,–
CCN(CC(=O)NCc1ccc(F)cc1)S(=O)(=O)c1ccc(Cl)s1,inactive,–
COc1ccc(Cc2nnc(NC(=O)c3ccc(OC)cc3OC)s2)cc1,–,1.66% [at 2.29 µM] (inactive)
CCOc1ccc(-n2c(O)c(/C=N/Nc3nnc(C)c(=O)[nH]3)c3ccccc3c2=O)cc1,inactive,–
Cc1c(NC(=O)/C=C/C(=O)O)cccc1[N+](=O)[O-],inactive,–
C[C@H](NC(=O)c1nc[nH]c1C(=O)NCC(=O)OC(C)(C)C)c1ccccc1,inactive,–
CC(C)[C@H](NC(=O)N1c2ccccc2NC(=O)[C@@H]1C(C)C)C(=O)N[C@H](C(=O)O)c1ccccc1,inactive,–
O=c1[nH]c(SCc2ccccc2)nnc1-c1ccccc1,inactive,–
COc1ccc(Cl)cc1NC(=O)CN(C)C(=O)c1cc2ccccc2cc1OC,inactive,–
c1ccc(CSc2nnc(-c3ccco3)c(-c3ccco3)n2)cc1,7.94 µM (active),–
CCOC(=O)N1CCN(C(=O)c2ccccc2SCC(=O)NCC2CCCCC2)CC1,inactive,–
CSc1nc(-c2ccco2)nn1C(=O)CCc1ccccc1,inactive,–
CCN(CC)S(=O)(=O)c1ccc(N2CCOCC2)c(NC(=O)C(C)Oc2ccc(F)cc2)c1 (stereo unspecified),inactive,–
COc1ccc2c(C(=O)c3ccc(C)cc3)n(CCC(N)=O)[n+]([O-])c2c1,inactive,–
O=C(Cc1ccc(S(=O)(=O)N2CCOCC2)s1)N1CCN(c2ccc(C(F)(F)F)cc2[N+](=O)[O-])CC1,inactive,–
c1ccc(NCc2cccc3ccccc23)nc1,inactive,–
Oc1ccc(N=Nc2nccs2)c(O)c1,25.1 µM (active),–
COc1ccc(/C=N/Nc2nc3ccccc3c(=O)[nH]2)cc1,inactive,–
COc1ccccc1Nc1nc(N)nc(CN(C)C2CCCCC2)n1,15.8 µM (active),–
Cc1csc(=O)n1CC(=O)Nc1ccc(S(C)(=O)=O)cc1,inactive,–

SMILES,Potency,"activity, negative = inhibition"
O=C(CC1N=C2c3ccccc3N=C(SCc3ccccc3Cl)N2C1=O)NCc1ccco1 (stereo unspecified),inactive,–
COCC(=O)N1CCCC(C(=O)c2ccc(C(F)(F)F)cc2)C1 (stereo unspecified),inactive,–
CN(C)C(=O)CCc1ccc2c3c([nH]c2c1)[C@]1(C)[C@@H](C(=O)N2CCCCC2)C[C@H](CC(=O)NCCC2=CCCCC2)C(=O)N1CC3,inactive,–
O=c1cc(N2CCN(Cc3ccccc3)CC2)c(-c2ccccc2)n[nH]1,inactive,–
Cc1cccc(-n2ncc3c(=O)[nH]c(SCC(=O)Nc4cc(C)on4)nc32)c1,inactive,–
CC(C)(C)OC(=O)NCCCCCNC(=O)c1[nH]cnc1C(=O)Nc1nccs1,28.2 µM (active),–
Cc1ccc(C)n1C(Cc1ccccc1)C(=O)O (stereo unspecified),5.62 µM (active),–
O=C(CSc1nnc(COc2ccc(Cl)cc2)n1Cc1ccco1)N1CCNC1=O,inactive,–
Cc1cccc(N=C2NC(=O)/C(=C/c3cn(C)c4ccccc34)S2)c1,inactive,–
O=C(Nc1ccc(NC(=O)c2cccs2)cn1)c1ccco1,inactive,–
COc1ccccc1N1CC(C(=O)NCCN2C(=O)S/C(=C\c3cccnc3)C2=O)CC1=O (stereo unspecified),inactive,–
CCOc1ccc(NC(=O)c2ccc(NC(=O)COC(=O)c3ccc(NC(=O)CC#N)cc3)cc2)cc1,1.58 µM (active),–
CC1CN(C(=O)c2ccc([N+](=O)[O-])s2)CC(C)O1 (stereo unspecified),inactive,–
CCOC(=O)c1c(C)[nH]c(C(=O)NCc2ccccc2OC)c1C,inactive,–
Oc1ccc2ccccc2c1C=Nc1ccccc1,inactive,–
O=C(c1ccc(F)cc1)N1CCC(C(=O)N2CCN(S(=O)(=O)c3ccccc3Br)CC2)CC1,inactive,–
CC1CCCN(C(=O)c2cc(-c3ccco3)nc3ccccc23)C1 (stereo unspecified),inactive,–
Cc1nc(-c2ccc(F)cc2)c(CC(=O)Nc2cccc(S(=O)(=O)N3CCOCC3)c2)s1,inactive,–
O=C(NCCC1CCCCN1S(=O)(=O)c1ccccc1)C(=O)NCC1CCCO1 (stereo unspecified),inactive,–
Cc1ccc2c(c1)C1CN(C)CCC1N2S(=O)(=O)c1cccc(F)c1 (stereo unspecified),inactive,–
Cc1sc2ncnc(N3CCC(C(=O)NNC(=O)c4ccc(F)cc4)CC3)c2c1C,inactive,–
CN(C)c1ccc(-n2cccc2/C=C2/SC(=Nc3ccc(F)cc3)NC2=O)cc1,inactive,–
COc1cc(CN2CCC(C(N)=O)CC2)ccc1OCc1ccccc1,inactive,–
